Activity calls are given as the source filed them. Unless noted, the call rests on the fitted dose curve; in most records, active means well fitted curve in the direction sought with a large enough effect in the repeat runs; inconclusive means weak or mixed curves; inactive means no such curve, though single readings can be large; an effect the other way counts as inactive or inconclusive.
Key:
[1] = qHTS assay for small molecule agonists of the p53 signaling pathway (AID 651631; calls by dose curve; further: nearly all actives have a fitted effect of over 15% in size; further: potency means the concentration at half of the fitted maximal effect)
How it was run: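 Testing took place in human colorectal HCT-116 cells with stable p53RE-driven beta-lactamase. After 16 h of compound exposure at 37 °C, a FRET substrate was added and fluorescence recorded 2 h later.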

[2] = qHTS assay for small molecules that induce genotoxicity in human embryonic kidney cells expressing luciferase-tagged ATAD5 (AID 651632); further: nearly all actives have a fitted effect of over 15% in size
How it was run: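 Increased luciferase signal from ATAD5-tagged reporter cells indicates DNA-damage-driven ATAD5 induction. HEK293T cells are treated for 16 hr at 37C before detection with Amplite.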

[3] = qHTS assay for small molecule agonists of the p53 signaling pathway - cell viability (AID 651633; calls by dose curve; further: nearly all actives have a fitted effect of over 30% in size)
How it was run: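 Viability counter-read: CellTiter-Glo luminescence (30 min, room temperature) in the same p53RE-bla plates. These plates had been exposed to compounds for 16 h at 37 C.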

[4] = qHTS assay for small molecules that induce genotoxicity in human embryonic kidney cells expressing luciferase-tagged ATAD5 - cell viability (AID 651634; calls by dose curve; further: nearly all actives have a fitted effect of over 25% in size)
How it was run: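 Cytotoxicity counterscreen in HEK293T cells bearing an ATAD5-luciferase reporter: live-cell protease activity measured by CellTiter-Fluor fluorescence after 15.5 hr compound exposure.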

[5] = qHTS assay for small molecule disruptors of the mitochondrial membrane potential - cell viability (AID 720634; calls by dose curve;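 further: human HepG2 liver cancer cells; nearly all actives have a fitted effect of over 20% in size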)
How it was run: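 After overnight attachment at 37 C, HepG2 cells received compound or DMSO vehicle for 1 hr. Viability is then taken from ATP-driven luminescence following a 30 min room-temperature CellTiter-Glo step.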

[6] = qHTS assay for small molecule disruptors of the mitochondrial membrane potential (AID 720635); further: potency means the concentration at half of the fitted maximal effect
How it was run: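 Mitochondrial membrane potential tracked with Mito-MPS dye, red aggregates (ex 540/em 590 nm) against green monomers (ex 490/em 535 nm). Compound treatment 1 hr at 37C, dye 30 min in HepG2.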

[7] = qHTS assay to test for compound auto fluorescence at 590 nm (red) in HepG2 cells (AID 720674)
How it was run: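 Red autofluorescence (Ex/Em 540/590 nm, Rose Bengal sodium equivalents) was measured in HepG2 cells, 2,000 per well in MEM plus 10% FBS, plated overnight at 37 C. Readings were taken 1 hr after adding 23 nL compound or DMSO, at 37 C and 5% CO2.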

[8] = qHTS assay to test for compound auto fluorescence at 535 nm (green) in HepG2 cells (AID 720675)
[9] = qHTS assay to test for compound auto fluorescence at 590 nm (red) in HEK293 cells (AID 720679)
How it was run: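 Autofluorescence equivalency to Rose Bengal sodium, 540/590nm, in HEK293 cells exposed overnight to 23 nL compound per well.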

[10] = qHTS assay to test for compound auto fluorescence at 535 nm (green) in HEK293 cells (AID 720680)
[11] = qHTS assay to test for compound auto fluorescence at 460 nm (blue) in HEK293 cell free culture (AID 720681)
How it was run: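 Blue fluorescence (Ex 405/Em 460 nm, triamterene-equivalent) was read immediately after pin transfer of compound or DMSO into medium (DMEM, 10% FBS) without cells.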

[12] = qHTS assay to test for compound auto fluorescence at 535 nm (green) in HEK293 cell free culture (AID 720682)
How it was run: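 DMEM + 10% FBS, cell-free; cpd or DMSO pinned in; Ex485/Em535 read; output as fluorescein-equivalent signal.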

[13] = qHTS assay to test for compound auto fluorescence at 590 nm (red) in HEK293 cell free culture (AID 720683)
How it was run: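 Red-channel autofluorescence of compounds in culture medium (DMEM, 10% FBS), no cells, measured at 540/590 nm. Rose Bengal sodium is the reference fluorophore for equivalence.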

[14] = qHTS assay to test for compound auto fluorescence at 590 nm (red) in HepG2 cell free culture (AID 720684)
How it was run: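 Plate contents were MEM with 10% FBS plus test compound or DMSO, no cells. Fluorescence was recorded with 540 nm excitation and 590 nm emission.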

[15] = qHTS assay to test for compound auto fluorescence at 535 nm (green) in HepG2 cell free culture (AID 720686)
[16] = qHTS assay to test for compound auto fluorescence at 460 nm (blue) in HepG2 cells (AID 720687)
How it was run: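 Blue-channel autofluorescence (Ex/Em 405/460 nm, triamterene-equivalent) was measured after 1 hr compound exposure at 37 C, 5% CO2. Cells were HepG2, plated overnight at 37 C in MEM plus 10% FBS.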

[17] = biological target: Glucocorticoid receptor (Homo sapiens) (UniProt P04150); assay: qHTS assay to identify small molecule agonists of the glucocorticoid receptor (GR) signaling pathway (AID 720691; active means well fitted activation curve with a large enough effect in the signal ratio in the repeat runs, not every such curve was filed as active; inconclusive means weak or mixed curves, or effect the other way; inactive means no such curve, though single readings can be large or run the other way; the % refers to the signal ratio; further: potency means the concentration at half of the fitted maximal effect); conditions: GR-bla HeLa, beta-lactamase reporter ratio, 18 h; activation: at 62.4 µM (top of the series) unless noted
Chain of Glucocorticoid receptor (Homo sapiens) (P04150 whole entry, looked up): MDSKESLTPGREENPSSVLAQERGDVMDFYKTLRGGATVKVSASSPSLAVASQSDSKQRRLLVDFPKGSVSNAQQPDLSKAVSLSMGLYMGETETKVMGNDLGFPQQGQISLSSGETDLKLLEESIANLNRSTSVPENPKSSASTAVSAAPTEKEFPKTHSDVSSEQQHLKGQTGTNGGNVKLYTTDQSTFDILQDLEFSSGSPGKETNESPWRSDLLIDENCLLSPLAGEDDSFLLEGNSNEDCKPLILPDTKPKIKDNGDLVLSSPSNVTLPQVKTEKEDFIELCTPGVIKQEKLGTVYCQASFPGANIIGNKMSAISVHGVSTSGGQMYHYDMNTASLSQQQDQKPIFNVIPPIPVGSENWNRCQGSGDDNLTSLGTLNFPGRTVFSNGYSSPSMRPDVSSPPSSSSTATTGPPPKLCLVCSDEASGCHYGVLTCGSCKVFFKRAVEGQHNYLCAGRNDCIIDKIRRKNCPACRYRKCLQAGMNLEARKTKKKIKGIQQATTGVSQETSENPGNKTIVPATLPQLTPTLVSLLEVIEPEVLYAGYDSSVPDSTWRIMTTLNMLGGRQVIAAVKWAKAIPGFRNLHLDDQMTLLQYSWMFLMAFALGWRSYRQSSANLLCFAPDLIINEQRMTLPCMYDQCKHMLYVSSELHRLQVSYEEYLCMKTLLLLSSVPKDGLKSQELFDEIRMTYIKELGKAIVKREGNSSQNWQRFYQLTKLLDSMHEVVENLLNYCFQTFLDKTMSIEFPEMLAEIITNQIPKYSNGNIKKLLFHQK
How it was run: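 Agonist mode in a HeLa line carrying a GRE-controlled beta-lactamase reporter. Compounds act for 18 h at 37 C before a 2 h room-temperature FRET substrate step and fluorescence reading.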

[18] = biological target: Glucocorticoid receptor (Homo sapiens) (UniProt P04150); assay: qHTS assay to identify small molecule antagonists of the glucocorticoid receptor (GR) signaling pathway (AID 720692; active means well fitted inhibition curve with a large enough effect in the signal ratio in the repeat runs, not every such curve was filed as active; inconclusive means weak or mixed curves, or effect the other way; inactive means no such curve, though single readings can be large or run the other way; the % refers to the signal ratio)
How it was run: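 Cells plated, rested 4 h at 37 C/5% CO2; compounds in DMSO pin-transferred; dexamethasone added to 5 nM final; 18 h at 37 C; B/G FRET substrate added, 2 h room temperature; fluorescence measured.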

[19] = qHTS assay to test for compound auto fluorescence at 460 nm (blue) in HEK293 cells (AID 720678)
How it was run: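 Auto fluorescence in the blue band was quantified as triamterene equivalency. HEK293 cells were seeded at 2,000/well, dosed after a 4-5 hr attachment, and kept overnight at 37C before the 405/460 nm reading.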

[20] = qHTS assay to test for compound auto fluorescence at 460 nm (blue) in HepG2 cell free culture (AID 720685)
How it was run: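 Compound (23 nL) or DMSO pinned into cell-free MEM with 10% FBS; blue fluorescence read at 405/460 nm excitation/emission, expressed as auto-fluorescence equivalency to triamterene.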
On the % scale 0 is the no-effect control and ±100 the full control effect.

Cc1ncc(CO)c(C=O)c1O
inactive: Potency [1] | Potency [2] | Potency [3] | Potency [4] | Potency [5] | Potency [6] | Potency [7] | Potency [8] | Potency [9] | outcome [10] | outcome [11] | outcome [12] | Potency [13] | Potency [14] | Potency [15] | outcome [16] | Potency [17] | Potency [18]

C[C@@H]1C[C@H]2O[C@@]3(O[C@@H]2C(C)(C)O)[C@H](O)[C@@]2(C)[C@@H]4CC[C@H]5C(C)(C)[C@@H](O[C@@H]6OC[C@@H](O)[C@H](O)[C@H]6O)CC[C@@]56C[C@@]46CC[C@]2(C)[C@@H]13
active: Potency [6] 5.38 µM
inactive: Potency [1] | Potency [2] | Potency [3] | Potency [4] | Potency [5] | Potency [7] | outcome [19] | Potency [9] | outcome [10] | outcome [11] | outcome [12] | Potency [13] | Potency [14] | outcome [20] | Potency [15] | outcome [16] | Potency [17]

Nc1cc(C(=O)O)c(O)c(S(=O)(=O)O)c1
inactive: Potency [1] | Potency [2] | Potency [3] | Potency [4] | Potency [5] | Potency [6] | Potency [7] | Potency [8] | outcome [19] | Potency [9] | outcome [10] | outcome [11] | Potency [13] | Potency [14] | outcome [20] | Potency [15] | outcome [16] | Potency [17] | Potency [18]

Clc1ccc(Cn2c(CN3CCCC3)nc3ccccc32)cc1
inactive: Potency [1] | Potency [2] | Potency [3] | Potency [4] | Potency [5] | fluorescence, relative to Rose Bengal [7] -0.15% [at 18.6 µM] | fluorescence, % of fluorescein control [8] 0.097% [at 18.6 µM] | fluorescence, % of triamterene [19] 0.123% [at 18.6 µM] | fluorescence, % of fluorescent control [9] 0.574% [at 18.6 µM] | fluorescence, % of fluorescein [10] 0.026% [at 18.6 µM] | fluorescence, % of fluorescent control [11] -0.0089% [at 18.6 µM] | activity change [12] -0.0526% [at 18.6 µM] | fluorescence, % of fluorescent control [13] 0.147% [at 18.6 µM] | fluorescence, % of Rose Bengal [14] -0.0239% [at 18.6 µM] | fluorescence, % of fluorescent control [20] 0.0634% [at 18.6 µM] | fluorescence, % of fluorescein control [15] -0.0084% [at 18.6 µM] | fluorescence, % of fluorescent control [16] 0.0474% [at 18.6 µM] | Potency [17]

C/C=C/C=C/CO
inactive: Potency [1] | Potency [2] | Potency [3] | Potency [4] | Potency [5] | Potency [6] | Potency [7] | Potency [8] | outcome [19] | Potency [9] | outcome [10] | outcome [11] | Potency [13] | Potency [14] | Potency [15] | outcome [16] | Potency [17] | Potency [18]

CN1C[C@H]2c3ccccc3Oc3ccc(Cl)cc3[C@@H]2C1
active: Potency [1] 29.8 µM
inactive: Potency [2] | Potency [3] | Potency [4] | Potency [5] | Potency [7] | Potency [8] | outcome [19] | Potency [9] | outcome [10] | outcome [11] | outcome [12] | Potency [13] | Potency [14] | outcome [20] | Potency [15] | outcome [16]

CCCCC(=O)OCC(=O)[C@H]1[C@H](C)C[C@H]2[C@@H]3C[C@H](F)C4=CC(=O)C=C[C@]4(C)[C@@]3(F)[C@@H](O)C[C@@]21C
active: Potency [17] 0.0076 µM [inconclusive]
inactive: Potency [1] | Potency [2] | Potency [3] | Potency [4] | Potency [5] | Potency [7] | Potency [8] | outcome [19] | Potency [9] | outcome [10] | outcome [11] | outcome [12] | Potency [13] | Potency [14] | outcome [20] | Potency [15] | outcome [16]
